Several values for one entry are separate records, joined by “and”; a condition that tells them apart may be missing. Identical values can stand only once. Records with an inconclusive call do not appear. Activity calls are given as the source filed them. How the source made its calls: active means hit-call score of the fitted dose curve at least 0.9, where 1 is the maximum; inconclusive means response in the unintended direction; inactive means score below 0.9. Where a SMILES comes first, the peptide text is derived from it. [ ]: non-standard residue; d: D form. Orn = NCCC[C@H](N)C(=O)O
Legend:
[1] = TOX21_p53_BLA_p2_viability: Viability Assessment in the Tox21 HCT-116 p53 Agonism Beta-lactamase Assay, Phase 2 (AID 2283591);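 further: compound exposure lasted 16 h at 37 °C; actives lower the ATP signal meaning cytotoxicity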
How it was run: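 HCT116 p53-bla cells, 4000/well, dosed after 5 h plating (217-fold dilution of DMSO stocks) and incubated 16 h at 37C. Viability taken as cellular ATP by CellTiter-Glo luminescence after 30 min RT; signal loss marks cytotoxicity.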

[2] = target: Cellular tumor antigen p53 (Homo sapiens) (UniProt P04637); test: TOX21_p53_BLA_p2_ratio: Tox21 HCT-116 p53 Agonism Beta-lactamase Assay, Ratio, Phase 2 (AID 2283592)
How it was run: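 Ratio endpoint: beta-lactamase cleavage of CCF4-AM, blue (460 nm) over green (530 nm). HCT116 reporter line; 16 h treatment, 37C; substrate 2 h RT.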

[3] = TOX21_p53_BLA_p3_viability: Viability Assessment in the Tox21 HCT-116 p53 Agonism Beta-lactamase Assay, Phase 3 (AID 2283593);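 further: cells exposed to compound for 16 h before reading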
How it was run: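 HCT116 cells, 4000/well, dosed 5 h after plating by pin transfer (217-fold dilution from DMSO stock) and incubated 16 h at 37C, 5% CO2. Viability read as ATP luminescence with CellTiter-Glo after 30 min at room temperature.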

[4] = target: Cellular tumor antigen p53 (Homo sapiens) (UniProt P04637); test: TOX21_p53_BLA_p3_ratio: Tox21 HCT-116 p53 Agonism Beta-lactamase Assay, Ratio, Phase 3 (AID 2283596)
How it was run: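 Cells were seeded at 4000/well, rested 5 h at 37C, then dosed with DMSO compound solutions (217-fold dilution) for 16 h. CCF4-AM substrate was loaded for 2 h at room temperature, and the 460/530 nm emission ratio was fitted for gain of signal versus DMSO.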

[5] = TOX21_p53_BLA_p4_viability: Viability Assessment in the Tox21 HCT-116 p53 Agonism Beta-lactamase Assay, Phase 4 (AID 2283597);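 further: hits lower the luminescence signal meaning cytotoxicity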
How it was run: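 Cytotoxicity was inferred from loss of CellTiter-Glo luminescence. HCT116 cells had been dosed with compounds after 5 h plating, incubated 16 h at 37C and 5% CO2, and exposed to the CCF4-AM substrate for 2 h.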

[6] = target: Cellular tumor antigen p53 (Homo sapiens) (UniProt P04637); test: TOX21_p53_BLA_p5_ratio: Tox21 HCT-116 p53 Agonism Beta-lactamase Assay, Ratio, Phase 5 (AID 2283599)
How it was run: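 HCT-116 p53-bla cells (4000/well) plated 5 h, dosed with compound (217-fold DMSO dilution) for 16 h at 37 C; CCF4-AM substrate 2 h at room temperature. Activity is the 460/530 nm emission ratio (405 nm excitation), fitted in gain-of-signal direction versus DMSO.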

[7] = TOX21_p53_BLA_p5_viability: Viability Assessment in the Tox21 HCT-116 p53 Agonism Beta-lactamase Assay, Phase 5 (AID 2283600)
How it was run: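 Luciferase-coupled ATP quantitation of cells treated for 16 h (37C, 5% CO2) with test chemicals delivered in DMSO via a 217-fold dilution; 4000 cells/well; reagent incubated 30 min at room temperature before luminescence reading.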

[8] = target: Cellular tumor antigen p53 (Homo sapiens) (UniProt P04637); test: TOX21_p53_BLA_p4_ratio: Tox21 HCT-116 p53 Agonism Beta-lactamase Assay, Ratio, Phase 4 (AID 2283601)
How it was run: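 HCT-116 p53 beta-lactamase reporter cells (4000/well) preincubated 5 h, then compound (217-fold dilution of DMSO stock) for 16 h at 37C. CCF4-AM substrate added 2 h at room temperature; 460/530 nm emission ratio fitted upward versus DMSO.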

Measured: AC50

Cellular tumor antigen p53 (Homo sapiens), sequence (P04637 whole entry, looked up): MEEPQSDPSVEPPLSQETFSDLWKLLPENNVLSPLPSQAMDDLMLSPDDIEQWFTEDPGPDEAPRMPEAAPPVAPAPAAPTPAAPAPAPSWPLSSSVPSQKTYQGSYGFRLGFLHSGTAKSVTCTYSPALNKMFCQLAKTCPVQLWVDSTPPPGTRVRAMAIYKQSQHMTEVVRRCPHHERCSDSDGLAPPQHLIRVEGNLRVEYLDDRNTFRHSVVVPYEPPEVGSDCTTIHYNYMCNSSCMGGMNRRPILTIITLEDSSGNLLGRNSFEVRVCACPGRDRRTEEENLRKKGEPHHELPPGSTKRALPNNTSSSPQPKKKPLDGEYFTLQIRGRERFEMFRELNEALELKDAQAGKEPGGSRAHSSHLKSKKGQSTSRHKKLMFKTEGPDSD

CCCCCCCCCCn1cc[n+](CCCCCCCCCC)c1C
active: [1] 44.2 µM | [2] 18.7 µM | [3] 46.1 µM | [4] 20.1 µM | [5] 57.5 µM | [6] 74.1 µM | [7] 75.2 µM | [8] 73.6 µM

CC(=O)OC(OC(C)=O)c1ccc([N+](=O)[O-])o1
inactive: [2] | [4] | [6] | [8]
active: [1] 74.3 µM | [3] 74.1 µM | [5] 74.8 µM | [7] 88 µM

Oc1ccc(Cl)cc1Sc1cc(Cl)ccc1O
active: [1] 31.3 µM and 23 µM | [2] 31.8 µM and 8.26 µM | [3] 46 µM and 23 µM | [4] 46 µM and 21.2 µM | [5] 53.9 µM and 15.2 µM | [6] 72.3 µM and 32.1 µM | [7] 70.2 µM and 23 µM | [8] 65 µM and 28.6 µM

CC(C)C[C@@H]1NC(=O)[C@H](CCCN)NC(=O)[C@H](C(C)C)NC(=O)[C@@H]2CCCN2C(=O)[C@@H](Cc2ccccc2)NC(=O)[C@H](CC(C)C)NC(=O)[C@H](CCCN)NC(=O)[C@H](C(C)C)NC(=O)[C@@H]2CCCN2C(=O)[C@@H](Cc2ccccc2)NC1=O (cyclo(V[Orn]L[dF]PV[Orn]L[dF]P))
inactive: [2] | [4] | [6]
active: [1] 8.09 µM | [3] 5.88 µM | [5] 5.84 µM | [7] 4.51 µM | [8] 2.35 µM

O=C(NOC[C@H](O)CO)c1ccc(F)c(F)c1Nc1ccc(I)cc1F
inactive: [1] | [2] | [3] | [4] | [5] | [6] | [7] | [8]

CCCCCCCCCCCCCC[n+]1ccc(C)cc1
inactive: [1] | [3] | [5] | [6] | [7] | [8]
active: [2] 20.1 µM | [4] 27.5 µM

CC[C@@H](C(=O)[C@@H](C)[C@@H](O)[C@H](C)CCc1ccc(C)c(O)c1C(=O)O)[C@H]1O[C@](CC)([C@H]2CC[C@](O)(CC)[C@H](C)O2)C[C@@H]1C
active: [1] 23 µM | [2] 17.2 µM | [3] 23 µM | [4] 30.3 µM | [5] 31.1 µM | [6] 36.2 µM | [7] 31.4 µM | [8] 14.6 µM

CCOC(CN1CCN(CC(C)C(=O)c2ccccc2)CC1)c1ccccc1 (configuration not stated)
inactive: [1] | [2] | [3] | [4] | [5] | [6] | [7] | [8]

O=C(Oc1cccc2cccnc12)c1ccccc1
inactive: [1] | [2] | [3] | [4] | [5] | [6] | [7] | [8]

CN=C(N)NCCC[C@H](N)C(=O)O
inactive: [1] | [2] | [3] | [4] | [5] | [6] | [7] | [8]

CSc1ccc2c(c1)C(N1CCN(C)CC1)Cc1ccccc1S2 (configuration not stated)
inactive: [4] | [6]
active: [1] 36.3 µM | [2] 44.4 µM | [3] 37.8 µM | [5] 34.5 µM | [7] 38.3 µM | [8] 42.4 µM

O=CC=C(c1ccccc1)c1ccccc1
active: [2] 46.4 µM | [3] 47.3 µM | [5] 29.8 µM
inactive: [1] | [4] | [6] | [7] | [8]

Oc1c(Cl)cc(Cl)c2cccnc12
inactive: [1] | [3] | [7]
active: [2] 7.4 µM | [4] 7.23 µM | [5] 7.77 µM | [6] 7.4 µM | [8] 6.25 µM

CCCCOc1ccc(C(=O)CCN2CCCCC2)cc1
active: [5] 6.37 µM
inactive: [1] | [2] | [3] | [4] | [6] | [7] | [8]

O=C(CCCN1CCC(O)(c2ccc(Br)cc2)CC1)c1ccc(F)cc1
inactive: [1] | [2] | [3] | [4] | [5] | [6] | [7] | [8]

COc1c(C)c2c(c(O)c1C/C=C(\C)CCC(=O)O)C(=O)OC2
active: [2] 0.0608 µM | [4] 0.102 µM | [5] 0.224 µM | [6] 0.127 µM | [8] 0.091 µM
inactive: [1] | [3] | [7]

CC[C@@]1(O)C(=O)OCc2c1cc1n(c2=O)Cc2cc3c([N+](=O)[O-])cccc3nc2-1
inactive: [1] | [7]
active: [2] 0.124 µM | [3] 0.685 µM | [4] 0.172 µM | [5] 0.654 µM | [6] 0.166 µM | [8] 0.166 µM

COc1cc2[nH]c(=O)[nH]c(=O)c2cc1OC
inactive: [1] | [2] | [3] | [4] | [5] | [6] | [7] | [8]

C=COCC1CCC(CO)CC1 (configuration not stated)
inactive: [1] | [2] | [3] | [4] | [5] | [6] | [7] | [8]

From PubChem BioAssay (EPA / NIEHS)
